Drawing on PubChem BioAssay (EPA / NIEHS), this text covers outcome and AC50 for 6 compounds.

Molecules are shown by their SMILES. Results filed as inconclusive are left out. Activity calls are given as the source filed them. The calls were made as follows, unless noted: active = hit-call score of the fitted dose curve at least 0.9, where 1 is the maximum; inconclusive = response in the unintended direction; inactive = score below 0.9.

The term AC50 denotes the midpoint of the concentration-response curve, whichever way the signal moves.

Experiment [1] deals with PGR (gene 5241) (UniProt P06401). In words: TOX21_PR_BLA_Followup_Antagonist_ratio: Tox21 HEK293 Progesterone Receptor (PR) Antagonism Beta-lactamase Follow-Up Assay, Ratio (AID 2283934). The method, boiled down: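 PR-UAS-bla HEK293T cells, 3,000/well in 2% charcoal-stripped FBS, given compound plus 1nM R5020 agonist for 16 hr at 37C. Beta-lactamase FRET substrate 2 hours, ratio cleaved/uncleaved fluorescence; viability by CellTiter-Glo in same wells.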

Experiment [2] is described as follows: TOX21_PR_BLA_Followup_Agonist_viability: Viability Assessment in the Tox21 HEK293 Progesterone Receptor (PR) Agonism Beta-lactamase Follow-Up Assay (AID 2283935).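 Also: signal loss means lower viability so actives are cytotoxic.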 The method, boiled down:
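PR-UAS-bla HEK293T cells in 2% charcoal-stripped FBS medium, plated 6 hr before compound addition, exposed 16 hr at 37C. Viability read by CellTiter-Glo ATP luminescence after 30 min at room temperature, in the same wells as the beta-lactamase readout.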

A short description of experiment [3]: TOX21_PR_BLA_Followup_Antagonist_viability: Viability Assessment in the Tox21 HEK293 Progesterone Receptor (PR) Antagonism Beta-lactamase Follow-Up Assay (AID 2283936).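 Also: hits lower the luminescence signal meaning cytotoxicity.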 The method, boiled down: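 PR-UAS-bla HEK293T cells (3,000/well, 2% charcoal-stripped FBS) given compound plus R5020 agonist, 16 h at 37C. CellTiter-Glo added after bla read, 30 min at room temperature; luminescence loss indicates cytotoxicity.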

For experiment [4], the target named is PGR (gene 5241) (UniProt P06401). Nature of the experiment: TOX21_PR_LUC_Followup_Agonist: Tox21 HEK293 Progesterone Receptor (PR) Agonism Luciferase Follow-Up Assay (AID 2283937; active = hit-call score of the fitted dose curve at least 0.9, where 1 is the maximum; inactive = score below 0.9). The method, boiled down:
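HEK293-PR-A-luc cells, conditioned 5 days in 10% charcoal-stripped FBS medium, seeded 3,000/well for 5 h, then compound-treated 16 h at 37C. ONE-Glo luminescence read after 30 min at room temperature; gain of signal versus DMSO.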

Experiment [5] has the same target. Nature of the experiment: TOX21_PR_LUC_Followup_Antagonist: Tox21 HEK293 Progesterone Receptor (PR) Antagonism Luciferase Follow-Up Assay (AID 2283938).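 Also: curve fitted upward as signal gain over DMSO baseline despite antagonist label.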 The method, boiled down: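 HEK293-PR-A-luc cells, 3,000/well, preincubated 5 h at 37C before compound addition in DMSO; 16 h compound exposure at 37C. ONE-Glo luciferase luminescence read after 30 min at room temperature, fitted relative to DMSO baseline.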

Experiment [6] can be described thus: TOX21_PR_LUC_Followup_Antagonist_viability: Viability Assessment in the Tox21 HEK293 Progesterone Receptor (PR) Antagonism Luciferase Follow-Up Assay (AID 2283940). The method, boiled down: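 HEK293-PR-A-luc cells kept in charcoal-stripped FBS medium were plated 5 h before compound addition, then exposed 16 h at 37C; viability read as cellular ATP by luciferase luminescence, loss of signal indicating cytotoxicity.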

Experiment [7] in a line: TOX21_PR_LUC_Followup_Agonist_viability: Viability Assessment in the Tox21 HEK293 Progesterone Receptor (PR) Agonism Luciferase Follow-Up Assay (AID 2283941).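 Also: loss of signal means cytotoxicity so actives lower viability.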 The method, boiled down: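 HEK293-PR-A-luc cells, kept in 10% charcoal-stripped FBS medium, were treated with compounds for 16 h at 37C. Viability read as cellular ATP by luciferase-coupled luminescence; loss of signal indicates cytotoxicity.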

Experiment [8] has as its target Thyroid hormone receptor alpha (Rattus norvegicus) + Thyroid hormone receptor beta (Rattus norvegicus) (UniProt P18113+P63059). Nature of the experiment: TOX21_TR_LUC_GH3_Antagonist_Followup: Tox21 GH3 Thyroid Hormone Receptor Antagonism Luciferase Follow-Up Assay (AID 2283942). The method, boiled down:
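Confirmatory qHTS, antagonist mode: T3 (1.0 nM final) + test cpd, 15 conc, 92 uM–5nM final, GH3 rat pituitary line, 24 h, 37C. Luc reporter, RLU vs DMSO.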

In experiment [9] the target is THRB (gene 7068) (UniProt P10828). In words: TOX21_TRB_BLA_Antagonist_Followup_ratio: Tox21 Thyroid Hormone Receptor beta Antagonism Beta-lactamase (BLA) Follow-Up Assay, Ratio (AID 2283958). The gist of the method:
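HEK293T cells with a GAL4-TRb LBD fusion and UAS-bla reporter, 3,000 cells/well in phenol red-free DMEM with 2% charcoal-stripped FBS. Exposed 18 h at 37C to 11 concentrations in triplicate; CCF4 460:530 nm ratio after 2 h, DMSO-referenced.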

The target is the same in experiment [10]. Nature of the experiment: TOX21_TRB_COA_Antagonist_Followup_ratio: Tox21 Thyroid Hormone Receptor beta Antagonism through Coactivator Recruitment Follow-Up Assay, Ratio (AID 2283967). The method, boiled down:
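Test compound was incubated with 5.0 nM GST-TRβ LBD in 0.10% BSA. Then 200 nM fluorescein-SRC-2 peptide and 2 nM terbium anti-GST antibody were added. TR-FRET (520:495 nm) was measured and normalized to DMSO and T3 controls.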

The target in experiment [11] is Retinoic acid receptor RXR-alpha (Homo sapiens) (UniProt P19793). In words: TOX21_TR_RXR_BLA_Antagonist_Followup_ratio: Tox21 Thyroid Hormone Receptor beta Retinoid X Receptor alpha (RXRa) Antagonism Beta-lactamase (BLA) Follow-Up Assay, Ratio (AID 2283972). The gist of the method:
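RXRa-UAS-bla HEK293T cells, 2,500/well in phenol red-free DMEM with 2% charcoal-stripped FBS, 5 h attachment, then compounds (11 concentrations, triplicate) for 16 h at 37C; FRET-B/GCCF4-AM substrate 2 h RT; 460:530 nm ratio, loss of signal vs DMSO.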

Experiment [12] can be described thus: TOX21_TR_RXR_BLA_Antagonist_Followup_viability: Viability Assessment in the Tox21 Thyroid Hormone Receptor beta Retinoid X Receptor alpha (RXRa) Antagonism Beta-lactamase (BLA) Follow-Up Assay (AID 2283979). The method, boiled down:
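Follow-up compounds (11 concentrations, triplicate) were incubated 16 h at 37C/5% CO2 with HEK293T RXRa-bla cells seeded at 2,500/well in charcoal-stripped-serum medium. ATP content by CellTiter-Glo luminescence gave viability; curves fitted in both directions against DMSO.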

Chain of PGR (gene 5241) (P06401 whole entry, looked up): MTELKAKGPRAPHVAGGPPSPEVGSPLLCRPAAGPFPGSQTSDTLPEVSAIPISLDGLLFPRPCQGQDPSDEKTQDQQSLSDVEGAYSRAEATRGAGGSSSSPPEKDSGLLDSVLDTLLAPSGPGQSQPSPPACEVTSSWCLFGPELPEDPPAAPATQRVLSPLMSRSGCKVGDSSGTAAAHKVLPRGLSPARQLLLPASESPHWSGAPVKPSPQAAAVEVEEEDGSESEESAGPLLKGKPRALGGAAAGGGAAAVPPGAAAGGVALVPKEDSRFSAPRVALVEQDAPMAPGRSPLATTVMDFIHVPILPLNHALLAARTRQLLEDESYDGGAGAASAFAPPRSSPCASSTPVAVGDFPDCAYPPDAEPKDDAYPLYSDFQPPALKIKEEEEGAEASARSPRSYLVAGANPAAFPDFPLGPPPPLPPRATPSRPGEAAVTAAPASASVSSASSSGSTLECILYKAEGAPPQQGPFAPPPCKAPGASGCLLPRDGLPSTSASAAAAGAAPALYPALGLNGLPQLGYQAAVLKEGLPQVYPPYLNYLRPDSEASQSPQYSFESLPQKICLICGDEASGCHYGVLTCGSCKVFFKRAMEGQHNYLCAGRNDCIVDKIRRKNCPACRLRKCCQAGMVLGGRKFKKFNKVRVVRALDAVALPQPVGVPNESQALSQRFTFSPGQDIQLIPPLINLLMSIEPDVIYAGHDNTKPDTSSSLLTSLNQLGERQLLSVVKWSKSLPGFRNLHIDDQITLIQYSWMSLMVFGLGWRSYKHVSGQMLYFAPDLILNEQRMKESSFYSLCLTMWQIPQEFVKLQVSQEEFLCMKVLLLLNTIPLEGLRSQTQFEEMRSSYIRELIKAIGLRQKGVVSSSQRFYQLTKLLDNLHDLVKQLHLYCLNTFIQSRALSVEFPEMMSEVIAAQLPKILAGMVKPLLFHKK
Chain of THRB (gene 7068) (P10828 whole entry, looked up, the tested form may be a part): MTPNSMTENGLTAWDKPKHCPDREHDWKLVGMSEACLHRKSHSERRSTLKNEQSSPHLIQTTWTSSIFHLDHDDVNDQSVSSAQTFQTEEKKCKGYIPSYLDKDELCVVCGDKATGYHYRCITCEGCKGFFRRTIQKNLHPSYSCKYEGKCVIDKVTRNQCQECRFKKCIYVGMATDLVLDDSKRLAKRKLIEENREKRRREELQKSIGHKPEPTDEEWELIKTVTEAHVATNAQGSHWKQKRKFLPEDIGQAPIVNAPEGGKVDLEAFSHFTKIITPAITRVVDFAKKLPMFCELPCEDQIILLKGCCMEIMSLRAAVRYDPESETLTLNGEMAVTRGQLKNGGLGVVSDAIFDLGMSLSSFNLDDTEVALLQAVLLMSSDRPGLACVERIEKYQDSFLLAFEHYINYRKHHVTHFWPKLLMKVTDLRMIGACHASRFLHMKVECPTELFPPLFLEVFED
Chain of Retinoic acid receptor RXR-alpha (Homo sapiens) (P19793 whole entry, looked up): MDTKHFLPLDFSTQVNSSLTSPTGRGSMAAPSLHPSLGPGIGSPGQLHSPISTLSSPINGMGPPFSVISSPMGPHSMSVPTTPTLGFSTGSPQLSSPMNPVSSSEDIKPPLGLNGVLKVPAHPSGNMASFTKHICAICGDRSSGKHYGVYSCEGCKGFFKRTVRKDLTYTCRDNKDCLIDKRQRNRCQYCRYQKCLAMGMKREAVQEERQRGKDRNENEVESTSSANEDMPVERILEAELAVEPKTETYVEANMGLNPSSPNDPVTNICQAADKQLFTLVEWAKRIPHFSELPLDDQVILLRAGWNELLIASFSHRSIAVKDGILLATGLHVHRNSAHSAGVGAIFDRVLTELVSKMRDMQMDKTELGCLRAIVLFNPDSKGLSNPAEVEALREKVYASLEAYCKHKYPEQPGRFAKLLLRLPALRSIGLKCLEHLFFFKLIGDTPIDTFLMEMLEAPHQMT

Consider `CC1(C)OC(=O)Nc2ccc(Br)cc21`, for which the result (with PGR (gene 5241) [1]; in [2]; in experiment [3]; with PGR (gene 5241) [4]; in the experiment with PGR (gene 5241) [5]) was inactive.

As for `Clc1ccccc1CN1CCc2sccc2C1`, the compound was classed as inactive in experiment [2], in experiment [3], in experiment [6] and in experiment [7].

With `CC(=O)O[C@H]1CC[C@@]2(C)C(=CC[C@@H]3[C@@H]2CC[C@]2(C)C(C(C)=O)=CC[C@@H]32)C1`, the concentration at half-maximal activity (AC50) with PGR (gene 5241) [1] is 10 µM (active); in the experiment with PGR (gene 5241) [5], 9.14 µM (active). The outcome (in experiment [2]; in experiment [3]; with PGR (gene 5241) [4]; in experiment [6]; in experiment [7]) was inactive.

On to `COC(=O)[C@@H]1CC2=CC(=O)CC[C@]2(C)[C@@]23O[C@@H]2C[C@@]2(C)[C@@H](CC[C@@]24CCC(=O)O4)[C@H]13`, for which the compound was classed as inactive (in experiment [2]; in experiment [3]; in the experiment with PGR (gene 5241) [4]; in the experiment with PGR (gene 5241) [5]; in experiment [6]; in experiment [7]).

As for `CCCCCCC[N+](CC)(CC)CCCCc1ccc(Cl)cc1`, the result (in [8]; in the experiment with THRB (gene 7068) [9]; in the experiment with THRB (gene 7068) [10]; in [11]; in [12]) was inactive.

`CCN(CC)CC(=O)OCC(=O)[C@@]1(O)CC[C@H]2[C@@H]3CCC4=CC(=O)CC[C@]4(C)[C@H]3[C@@H](O)C[C@@]21C`: the result (in the experiment with PGR (gene 5241) [1]; in [2]; in experiment [3]; with PGR (gene 5241) [5]; in experiment [6]; in [7]) was inactive. Also, the concentration at half-maximal activity (AC50) with PGR (gene 5241) [4] was 1.47 µM (active).
